The text below walks through data of PubChem BioAssay AID2156 (Johns Hopkins Ion Channel Center, 2009).

Hit rate of the full screen: of about 310,000 compounds, about 3,400 (1.1%) were called active. This excerpt belongs to a sample that is enriched for actives. A number with no mark means an inactive call.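 How the source made its calls: active means fluorescence ratio B-score at most minus 3 library SDs, with starting brightness B-score within 2 library SDs (cut at about -5.5 in these data); inactive means the rest, inconclusive results apart.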

For this test, the target named is Potassium voltage-gated channel subfamily KQT member 2 (Rattus norvegicus) (UniProt O88943). Nature of the test: rat KCNQ2 potassium channel inhibitors, primary screen, cell-based, CHO-K1, FluxOR thallium flux, B-score (AID 2156). The following applies: 20 min, at 10 µM; stronger effect = lower value.
Chain of Potassium voltage-gated channel subfamily KQT member 2 (Rattus norvegicus) (O88943 whole entry, looked up): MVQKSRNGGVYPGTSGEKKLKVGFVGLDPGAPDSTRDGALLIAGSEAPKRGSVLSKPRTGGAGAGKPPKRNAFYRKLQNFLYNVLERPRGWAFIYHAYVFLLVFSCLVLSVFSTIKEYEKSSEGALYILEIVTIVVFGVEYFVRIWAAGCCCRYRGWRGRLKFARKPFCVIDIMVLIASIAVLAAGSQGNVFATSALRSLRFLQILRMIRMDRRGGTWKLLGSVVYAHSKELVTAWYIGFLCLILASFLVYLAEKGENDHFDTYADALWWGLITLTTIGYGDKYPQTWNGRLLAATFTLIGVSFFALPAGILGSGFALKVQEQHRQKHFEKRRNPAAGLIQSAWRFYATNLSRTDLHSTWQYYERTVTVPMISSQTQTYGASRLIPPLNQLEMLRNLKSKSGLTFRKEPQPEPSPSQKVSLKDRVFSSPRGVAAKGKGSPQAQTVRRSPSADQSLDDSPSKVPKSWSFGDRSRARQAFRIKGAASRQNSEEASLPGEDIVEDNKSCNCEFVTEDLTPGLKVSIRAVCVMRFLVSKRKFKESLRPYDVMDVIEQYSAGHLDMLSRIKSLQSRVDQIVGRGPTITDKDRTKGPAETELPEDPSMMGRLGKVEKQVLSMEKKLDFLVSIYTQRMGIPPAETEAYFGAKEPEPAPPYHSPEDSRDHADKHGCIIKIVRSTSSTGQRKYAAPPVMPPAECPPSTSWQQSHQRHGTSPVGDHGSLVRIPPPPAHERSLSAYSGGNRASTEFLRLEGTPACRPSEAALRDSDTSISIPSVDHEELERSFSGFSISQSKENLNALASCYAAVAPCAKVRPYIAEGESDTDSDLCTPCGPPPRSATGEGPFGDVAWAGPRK
For the compound `COc1cc(/C=C/C(=O)N2c3ccccc3Sc3ccc(C(F)(F)F)cc32)cc(OC)c1OC`, the B-score is -7.31 (active).

Regarding `O=C(COc1coc(CN2CCN(c3ccccc3)CC2)cc1=O)N1CCc2ccccc21`, the B-score result was “inactive”.

Consider `c1cnc(N2CCN(c3ccc4ccccc4n3)CC2)nc1`, for which the B-score is -0.22.

Take `C=CCCN(Cc1ccccc1)S(=O)(=O)c1ccccc1Br`: the B-score result was “inactive”.

Turning to `O=C(COC(=O)c1cccs1)Nc1ccccc1Cl`, the B-score is -0.17.

Turning to `Cn1c(=O)c2c(nc(SCC(=O)Nc3ccccc3N3CCCCC3)n2C)n(C)c1=O`, the B-score was -0.67.

In the case of `COc1ccccc1C(=O)NC(=O)COC(=O)C1CC1`, the B-score entry is “inactive”.

With `C=CCOC(=O)C1=C(C)NC(C)=C(C(=O)OCC=C)C1c1cccs1`, the B-score was -2.85.

Take `CCOc1ccc(/C=C/C(=O)N(CC)CC(=O)NCc2cccs2)cc1OC`: the B-score result was “inactive”.

`Cc1csc(=O)n1CC(=O)OCC(=O)N(CC(C)C)c1c(N)n(Cc2ccccc2)c(=O)[nH]c1=O`: the B-score entry was “inactive”.

With `COc1cc(NC(=O)CSC(=S)N2CCCC2)c(OC)cc1Cl`, the B-score result is “inactive”.

Consider `O=C(COc1ccccc1Cl)Nc1ccccc1C(=O)NC1CC1`, for which the B-score result is “inactive”.

`CN1CCc2ccccc2C1Cc1ccccc1NC(=O)c1sc2ccccc2c1Cl` (stereo unspecified): the B-score is -6.56 (active).

`CSc1ccccc1NC(=O)c1cnc2sc(C)cn2c1=O`: the B-score result is “inactive”.

As for `C=CCOc1ccc(/C=C/C(=O)OCC(=O)NCC2CCCO2)cc1` (stereo unspecified), the B-score result was “inactive”.

Consider `CC(=O)N1N=C(c2ccccc2)OC1c1cccnc1` (stereo unspecified), for which the B-score entry is “inactive”.

For `C=CCn1c(C2CC(=O)N(c3ccc(C)cc3)C2)nc2ccccc21` (stereo unspecified), the B-score result was “inactive”.

`O=C(CCN1C(=O)C2CCCCC2C1=O)Nc1ccc(OC(F)F)cc1` (stereo unspecified): the B-score is -1.21.

Regarding `O=C(CCCN1C(=O)/C(=C/c2ccco2)SC1=S)Nc1ccccc1`, the B-score is -0.39.

For `COc1ccccc1NC(=O)C(C)OC(=O)CC1CCCC1` (stereo unspecified), the B-score is -1.

Consider `Cc1ccc(CN2CCN(c3ccccc3Cl)CC2)o1`, for which the B-score is -0.4.

As for `CC(NC(=S)NNS(=O)(=O)c1ccc(C(C)(C)C)cc1)c1ccccc1` (stereo unspecified), the B-score was -10.4 (active).

On to `CC1CCN(C(=O)c2ccc3c(c2)NC(=O)CN3)CC1`, for which the B-score is -0.25.

Take `O=C(Nc1ccc(Cl)c(Cl)c1)N1CC=C(c2ccccc2)CC1`: the B-score was -8.43 (active).

For the compound `O=C(Nc1ccccc1[N+](=O)[O-])C1C(c2ccccc2)=C1c1ccccc1`, the B-score is -5.88 (active).

`CCOc1ccc(C(C)=O)cc1COC(=O)CNC(=O)c1cccs1`: the B-score entry was “inactive”.

In the case of `CCC(O)C1CCN(Cc2cn(-c3ccc(OC)cc3)nc2-c2cccc(F)c2)CC1` (stereo unspecified), the B-score result was “inactive”.

Consider `CCCCCCCCCCCCN1C(=O)CSC1c1cccnc1` (stereo unspecified), for which the B-score is -6.52 (active).

Regarding `CSCc1cc(N2CCOCC2)nc(SCc2ccc(Cl)cc2Cl)n1`, the B-score is -0.52.

Regarding `COc1ccc(NC(=O)CN(C)C(=O)Cc2coc3cc(C)c(C)cc23)cc1`, the B-score was -0.02.

As for `CCN1CCN(CCNC(=O)c2ccc3c(c2)NC(=O)/C(=C\c2ccc(OC)c(OC)c2)S3)CC1`, the B-score was -0.06.

As to `Cc1ccccc1NC(=O)Nc1ccccc1N1CCCCC1`, the B-score entry was “inactive”.

On to `CCOc1ccc2c(c1)C(c1ccc(C)cc1)=NNC(c1ccc(C)cc1)=N2`, for which the B-score was -1.45.

On to `CCC(CC)c1nnc(NC(=O)C2=COCCO2)s1`, for which the B-score was -0.29.

On to `CSc1ccccc1NC(=O)C(C)N1C(=O)c2ccccc2S1(=O)=O` (stereo unspecified), for which the B-score result was “inactive”.

With `COc1ccc(OC)c(NC(=O)CN(Cc2ccc(Cl)cc2)S(C)(=O)=O)c1`, the B-score is -0.01.

With `O=C1[C@H]2[C@@H](c3ccc(Cl)cc3)N3C(=O)N(c4cccc(F)c4)C(=O)[C@@]3(Cc3ccccc3)[C@H]2C(=O)N1C1CCCCC1`, the B-score result is “inactive”.

For `N#CC1(NC(=O)COC(=O)CSc2ccc(F)cc2)CCCCC1`, the B-score entry was “inactive”.

Consider `COc1ccc(S(=O)(=O)N2CCCCC2)cc1NC(=O)C1CC(=O)N(c2ccc3c(c2)OCCO3)C1` (stereo unspecified), for which the B-score is -0.27.

Turning to `Cc1ccccc1N1CCN(CC(=O)NCc2ccc(Cl)cc2)CC1`, the B-score was -8.15 (active).

For `CCOC(=O)c1c(NC(=O)C(C)Sc2c[nH]c3ccccc23)sc2c1CCC2` (stereo unspecified), the B-score was -4.14.

As for `Cc1ccc(C(=O)CN2C(=O)NC3(CCc4ccccc43)C2=O)c(C)c1` (stereo unspecified), the B-score is -1.41.

For the compound `COc1cnn(-c2ccc([N+](=O)[O-])cc2)c(=O)c1Cl`, the B-score was -0.13.

As to `CN(C1CCS(=O)(=O)C1)S(=O)(=O)c1ccc2ccccc2c1` (stereo unspecified), the B-score was -0.6.

`O=C(Nc1ccccc1-c1ccccc1)c1ccccc1[N+](=O)[O-]`: the B-score was -3.5.

Take `CC(=O)N(C1=C(Cl)C(=O)c2ccccc2C1=O)c1ccc(C(=O)O)cc1`: the B-score was -10.4 (active).

`O=C(NCCCO)c1cc2c([nH]c3ccccc32)c(-c2ccc(F)cc2)n1`: the B-score result is “inactive”.

On to `COc1cc(/C=C/C(=O)N2CCc3ccccc3C2)cc(OC)c1OC`, for which the B-score entry is “inactive”.

Consider `Cc1cccc(C(C)C)c1NC(=O)COC(=O)C1CC(=O)N(Cc2ccccc2)C1` (stereo unspecified), for which the B-score entry is “inactive”.

As to `CC(C)N(Cc1nnc(-c2ccc(Cl)cc2)o1)C(=O)C1=COCCO1`, the B-score is -1.82.

As for `COc1ccccc1NC(=O)CSc1nnc(C)n1CC1CCCO1` (stereo unspecified), the B-score result was “inactive”.

Take `CCOC(=O)c1c(C)[nH]c(C(=O)OCC(=O)c2ccc(OC)cc2OC)c1C`: the B-score was -0.07.

Regarding `Cc1ncc(CO)c(/C=N/NC(=O)c2cccc(S(=O)(=O)N3CCCC3)c2)c1O`, the B-score was -2.49.

Consider `Cc1ccc2c(c1)N(C(=O)CCC(=O)N1CCc3ccccc3C1)CCO2`, for which the B-score was -5.74 (active).

With `O=C(NCc1ccccc1Cl)C1CCCN1S(=O)(=O)c1ccc(F)cc1` (stereo unspecified), the B-score is -6.35 (active).

For the compound `Cc1cc(NC(=O)C(C)SCC(=O)Nc2ccccc2N2CCCCC2)no1` (stereo unspecified), the B-score entry is “inactive”.

On to `CC(C)N(C(=O)c1ccc(-c2ccccc2F)cc1)C(C)C`, for which the B-score was -1.82.

Turning to `N#Cc1c(NC(=O)CCCN2C(=O)c3ccccc3C2=O)oc(-c2ccccc2)c1-c1ccccc1`, the B-score is -1.14.

Consider `Cc1ccc(S(=O)(=O)N(C)C)cc1NC(=O)COC(=O)/C=C/c1cccs1`, for which the B-score entry is “inactive”.

For `COc1ccccc1C(CNC(=O)c1cccc(NS(=O)(=O)c2ccc(Br)cc2)c1)N(C)C` (stereo unspecified), the B-score is -0.89.

Turning to `CSc1ccc(S(=O)(=O)NCC(=O)OCC(=O)NC2(C#N)CCCCC2)cc1[N+](=O)[O-]`, the B-score entry was “inactive”.

Take `O=C(c1cccc(F)c1)N1CCN(c2ccc([N+](=O)[O-])c(N3CCCCC3)c2)CC1`: the B-score is -0.07.

With `Cc1ccc(S(=O)(=O)Oc2ccc(/C=N/NC(=O)c3ccncc3)cc2)cc1`, the B-score is -0.5.

In the case of `CCOc1ccc(S(=O)(=O)NCCC(=O)NCC(C)(C)N2CCOCC2)cc1`, the B-score result is “inactive”.

For `Nc1cccnc1Sc1ccccc1`, the B-score result was “inactive”.

`CC(C)N(C(=O)CSc1nc(COc2ccccc2)nc2ccccc12)C(C)C`: the B-score was -7.53 (active).

Turning to `COc1ccc(N2CCN(S(=O)(=O)c3cc4c5c(c3)C(C)C(=O)N5CCC4)CC2)cc1` (stereo unspecified), the B-score result was “inactive”.

For the compound `CC(C)[C@H](NC(=O)OCc1ccccc1)C(=O)OCc1ccccc1`, the B-score was -7.34 (active).

Turning to `CCN(Cc1ccccc1)S(=O)(=O)c1cc2c3c(c1)CCN3C(=O)CC2`, the B-score was -0.41.

`CCc1ccccc1NC(=O)/C(=C/c1ccccc1)c1ccccc1`: the B-score is -9.3 (active).

Take `Cc1ccccc1C(=O)Nc1ccccc1Sc1ccccc1`: the B-score is -8.36 (active).

`CC(=O)CC(CC(=O)NC1CCCCC1)c1ccccc1` (stereo unspecified): the B-score result is “inactive”.

Regarding `CCCCn1c(N)c(N(CC(C)C)C(=O)c2cccc(S(=O)(=O)N3CC(C)OC(C)C3)c2)c(=O)[nH]c1=O` (stereo unspecified), the B-score entry is “inactive”.

Regarding `CCOC(=O)N1CCN(C(=O)c2nn(-c3ccc(C)cc3)c(=O)c3c2c2ccccc2n3C)CC1`, the B-score result is “inactive”.

As to `O=C(Nc1ccc(S(=O)(=O)N2CCCCC2)cc1)C1CCN(C(=O)c2ccc(F)cc2)CC1`, the B-score was -0.91.

For `CC(C)(C)N1CC(c2nc3ccccc3n2Cc2ccc(F)cc2)CC1=O` (stereo unspecified), the B-score was -5.93 (active).

Consider `COc1ccc(CCNC(=O)C(=O)NCC2CCCN2S(=O)(=O)c2cccs2)cc1OC` (stereo unspecified), for which the B-score entry is “inactive”.

As to `C=CCn1c(SCC(=O)/C(C#N)=C(\C)N)nc2sc(C)c(C)c2c1=O`, the B-score is -7.77 (active).

As for `CN(N)c1nc(N2CCCC2)nc(N2CCCC2)n1`, the B-score is -0.33.

For the compound `O=C(c1ccc(Cl)s1)N(Cc1nnc(-c2ccccc2Cl)o1)C1CC1`, the B-score was -0.68.

As to `Fc1cccc(Cl)c1CSc1ccc(-c2ccco2)nn1`, the B-score was -0.68.

With `COC(=O)c1sccc1NC(=O)c1cc(OC)c(OC)c(OC)c1`, the B-score entry is “inactive”.

As for `Cc1ccc(N2C(=O)CC(Nc3cccc4ccccc34)C2=O)cc1` (stereo unspecified), the B-score was -1.06.

As to `COc1ccccc1C(=O)NC(CCSC)C(=O)NNC(=O)c1ccccc1C` (stereo unspecified), the B-score entry was “inactive”.

With `COc1cc(OC)cc(C(=O)NNC(=O)CNC(=O)c2ccc(Br)o2)c1`, the B-score is -1.49.

For the compound `O=C(N/N=C/c1cc(Br)c(O)c([N+](=O)[O-])c1)C(O)(c1ccccc1)c1ccccc1`, the B-score result was “inactive”.

On to `Cc1cc2oc(=O)cc(CN3CCN(Cc4ccccc4)CC3)c2cc1C`, for which the B-score result is “inactive”.

Turning to `Cc1ccc(N2C(=O)C3CC3C2=O)cc1` (stereo unspecified), the B-score entry was “inactive”.

As to `CC1=C(C(=O)Nc2ccccc2)C(c2ccco2)C(C#N)=C(SCC(N)=O)N1` (stereo unspecified), the B-score result is “inactive”.

As for `Cc1ccc(C)c(NC(=O)C2Cc3ccccc3CN2C(=O)OCc2ccccc2)c1` (stereo unspecified), the B-score is -6.25 (active).

With `CCOc1ccc(C(=O)Nc2cc(Cl)ccc2-n2cncn2)cc1OC`, the B-score was -0.08.

Take `CC1CCC(NC(=O)C2c3ccccc3C(=O)N2Cc2ccc3c(c2)OCO3)CC1` (stereo unspecified): the B-score is -6.13 (active).

For `O=C(O/N=C(/c1ccccc1)c1ccncc1)c1ccccc1[N+](=O)[O-]`, the B-score was -1.04.

In the case of `CCOc1cc(-c2nc3cc(C)ccn3c2NCC2CCCO2)ccc1O` (stereo unspecified), the B-score was -5.56 (active).

For `Cc1cc(NC(=O)C(C)N2C(=O)c3ccccc3S2(=O)=O)no1` (stereo unspecified), the B-score is -0.8.

As to `CCOc1ccc(NC(=O)COc2ccc(C(=O)NC3CCCc4ccccc43)cc2OC)cc1` (stereo unspecified), the B-score entry is “inactive”.
